Measurements reported in PubChem BioAssay.
Inconclusive results are not listed. Active and inactive are the calls of the source.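 Rule for the calls, unless noted: active = viability at or below 30% in both replicate assays; inconclusive = viability at or below 30% in just one of the two assays; inactive = the rest.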

What was measured:
[1] = reducers of endogenous Her2 protein level, primary screen, SKBR3 breast tumor cells, AlphaScreen, ATP viability (AID 461;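 active = Her2 level under about 52% in both replicate screens, with viability over 70% of control, limit read from the data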;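 for Her2 level: lower value means less Her2 protein in the cells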;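 for viability: percent of carrier control wells set as 100% viability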); details: 18-24 h, measured here: SKBR3 viability, ATP luminescence, at 10 µM
[2] = target: Receptor tyrosine-protein kinase erbB-2 (Homo sapiens) (UniProt P04626); experiment: as above; details: 18-24 h, at 10 µM, stronger effect = lower value
Receptor tyrosine-protein kinase erbB-2 (Homo sapiens), sequence (P04626 whole entry, looked up): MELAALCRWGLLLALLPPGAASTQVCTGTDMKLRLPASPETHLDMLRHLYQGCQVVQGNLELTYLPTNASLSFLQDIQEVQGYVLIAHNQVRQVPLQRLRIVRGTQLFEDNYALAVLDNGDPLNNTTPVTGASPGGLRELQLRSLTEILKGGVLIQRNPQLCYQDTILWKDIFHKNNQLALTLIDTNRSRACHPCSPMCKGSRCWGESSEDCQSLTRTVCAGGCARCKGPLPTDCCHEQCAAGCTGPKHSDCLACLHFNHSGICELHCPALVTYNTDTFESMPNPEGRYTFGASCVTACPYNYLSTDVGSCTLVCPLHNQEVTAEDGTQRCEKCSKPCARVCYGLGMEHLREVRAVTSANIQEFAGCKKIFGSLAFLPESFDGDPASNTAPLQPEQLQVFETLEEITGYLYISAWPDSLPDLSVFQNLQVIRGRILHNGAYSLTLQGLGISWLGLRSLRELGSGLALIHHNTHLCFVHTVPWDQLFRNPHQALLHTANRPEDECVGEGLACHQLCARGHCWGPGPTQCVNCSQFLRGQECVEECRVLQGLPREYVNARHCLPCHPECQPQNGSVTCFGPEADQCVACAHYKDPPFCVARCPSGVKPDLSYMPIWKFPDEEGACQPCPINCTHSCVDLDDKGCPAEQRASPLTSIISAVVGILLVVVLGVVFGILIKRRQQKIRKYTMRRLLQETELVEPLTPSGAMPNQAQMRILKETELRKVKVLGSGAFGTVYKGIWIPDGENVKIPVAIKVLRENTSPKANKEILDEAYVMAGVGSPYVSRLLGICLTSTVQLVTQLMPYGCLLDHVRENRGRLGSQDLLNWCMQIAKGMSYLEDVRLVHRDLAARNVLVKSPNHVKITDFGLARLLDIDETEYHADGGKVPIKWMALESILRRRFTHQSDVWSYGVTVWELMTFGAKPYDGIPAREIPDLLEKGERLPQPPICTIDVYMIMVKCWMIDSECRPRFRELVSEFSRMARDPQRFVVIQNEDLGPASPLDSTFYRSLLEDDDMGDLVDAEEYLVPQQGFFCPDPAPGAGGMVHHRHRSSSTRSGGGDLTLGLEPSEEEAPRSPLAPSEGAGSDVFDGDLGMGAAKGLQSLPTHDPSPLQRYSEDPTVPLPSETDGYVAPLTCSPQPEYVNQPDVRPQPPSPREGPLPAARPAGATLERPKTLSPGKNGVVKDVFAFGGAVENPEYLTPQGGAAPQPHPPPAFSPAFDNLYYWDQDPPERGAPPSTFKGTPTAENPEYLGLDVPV

[3] = SK-BR-3 cell growth inhibitors, pilot screen, 24 h, human (AID 572;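 active = viability at or below 10% of carrier control in both of two separate runs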;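 note: compound exposure lasted between 18 and 24 h rather than exactly 24 h; 100% = carrier-treated control wells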); details: SK-BR-3 viability, CellTiter-Glo luminescence, at 10 µM, stronger effect = lower value
[4] = HUVEC growth inhibition – cell-based, human, primary screen (AID 575); details: HUVEC proliferation, CellTiter-Glo luminescence, 72 h; at 10 µM; stronger effect = lower value;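 note: 100% = median of untreated cell wells with 0.1% DMSO on each plate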
[5] = growth inhibitors of H69AR lung tumor, primary screen, human, duplicate replicates (AID 580;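 active = viability at or under a set limit in both replicates, limit being median viability minus 3 SD, cut at about 48% in these data, passing the limit was not always enough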;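 note: 100% = mean luminescence of untreated wells and 0% = no signal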); details: H69AR lung tumor cells viability, ATP luminescence, 72 h; at 10 µM; stronger effect = lower value
[6] = reversal of MRP1-mediated doxorubicin resistance, pilot screen, H69AR cells, doxorubicin co-treatment (AID 601;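 active = viability loss from added drug above about 55%, and viability with drug at most 40%, in both replicates, limit read from the data, passing the limit was not always enough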); details: CellTiter-Glo, 72 h, at 10 µM; for differential viability (reversal): stronger effect = higher value
[7] = 384-well plate pilot, post-Golgi transport modulator project, inhibition of yeast transport mutant growth (AID 636; in the data active = inhibition above about 31%); details: absorbance 615 nm, about 18 h, stronger effect = higher value
[8] = growth suppression of yeast trafficking mutant, preliminary HTS, modulators of trafficking downstream of Golgi apparatus project, 1536-format plate, OD 615 nm (AID 637; in the data active = inhibition above about 30%); details: yeast transport mutant growth, absorbance 615 nm, 18 h; stronger effect = higher value
[9] = OD615 S. cerevisiae growth inhibition, permissive medium, pilot counter-assay, permissive growth control for S. cerevisiae lifespan shortening project (AID 705;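 active = growth inhibition above 25% in both replicates, a cutoff set 3 SD above the mean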); details: OD615, 24 h, at 10 µM, stronger effect = higher value
[10] = Restrictive medium S. cerevisiae growth inhibition, OD615, pilot screen of yeast lifespan reduction project, restrictive growth control (AID 706;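 active = growth inhibition above a set limit, 3 SD over mean compound inhibition, in both replicates, cut at about 43% in these data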;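 note: modified DeaD lifespan yeast strain shifted to restrictive glucose medium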); details: OD615, 48 h, at 10 µM, stronger effect = higher value
[11] = viability gain of MRP-1-high H69AR cells under doxorubicin, pilot screen, MRP-1 activator project, CellTiter-Glo, duplicate (AID 807;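 active = viability increase at or above a cutoff of the median across tested compounds plus 3 SD, cut at about 8.5% in these data, passing the limit was not always enough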;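 note: compound pretreatment 18-22 h then 72 h combined with doxorubicin; 0% = doxorubicin alone and 100% = vehicle without doxorubicin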); details: H69AR viability with doxorubicin, CellTiter-Glo luminescence; at 10 µM; stronger effect = higher value
[12] = growth suppression of beta-catenin knockout HCT116, pilot screen, human colon tumor cells (AID 823;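 active = cell viability at or below a set limit in both duplicate runs, the limit being the all-compound median minus 4 SD, cut at about 23% in these data, passing the limit was not always enough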;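 note: 0% = wells killed by 20 µM Hyamine and 100% = untreated DMSO cell wells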); details: CellTiter-Glo, 60 h, at 10 µM, stronger effect = lower value
[13] = growth suppression of PTEN-deleted HCT116, pilot screen, cell-based, HCT116 clonal line, CellTiter-Glo (AID 824;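 active = viability at or below 27.92% in each of two runs, the all-compound median minus 4 SD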;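 note: 0% = 20 µM Hyamine control and 100% = vehicle cell control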); details: 60 h, at 10 µM, stronger effect = lower value
[14] = inhibitors of the yeast RAM network, pilot screen, dse1pr::URA3 reporter, 5-FOA selection (AID 869;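 active = inhibition over a set limit, the all-compound mean plus 3 SD, in both replicate runs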;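 note: 0% = DMSO wells with no growth and 100% = 10 µM 1-NA-PP1 with full growth; RAM network block rescues cells from 5-FOA so hits raise OD615 growth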); details: S. cerevisiae dse1pr::URA3 5-FOA growth, OD615, 2 d; at 10 µM; stronger effect = higher value; strain carries analog-sensitive mutant Cbk1 kinase
[15] = RAM signaling pathway blockade in yeast – S. cerevisiae, Pdr1DBD-CYC8 efflux-inhibited sensitized strain, primary screen (AID 1298;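 active = RAM network inhibition above 8.4% in each of two replicates, 3 SD over the compound average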;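 note: 0% = DMSO untreated cells without growth and 100% = 10 µM 1-NA-PP1 full growth; higher means more yeast growth rescued from 5-FOA killing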); details: S. cerevisiae cbk1-as DSE1-URA3 strain, 5-FOA growth OD615, 2 d; at 50 µM; stronger effect = higher value
[16] = H69AR cells + 2 uM doxorubicin, measured here: viability with 2 uM doxorubicin, stronger effect = lower value
[17] = H69AR cells, compound alone cytotoxicity

Structure (SMILES)	viability [1] [%]	Her2 level [2]	viability [3]	viability [4]	viability [5]	differential viability (reversal) ([6]; H69AR cells + 2 uM doxorubicin)	viability [6, 16] [%]	viability [6, 17] [%]	inhibition [7]	inhibition [8]	growth inhibition [9]	growth inhibition [10]	viability increase [11]	viability [12]	viability [13]	inhibition [14]	RAM network inhibition [15]
CC(C)CCn1c(NCCc2ccccc2)nc2c1c(=O)n(C)c(=O)n2C	80	57.5% (inactive)	80% (inactive)	50.8% (inactive)	81.8% (inactive)	-0.235% (inactive)	82.1	81.8	-2.93% (inactive)	2.17% (inactive)	-0.96% (inactive)	8.48% (inactive)	-2.21% (inactive)	57.1% (inactive)	57.4% (inactive)	1.94% (inactive)	-0.32% (inactive)
O=C(NCCN1CCCCCC1)c1ccc(CS(=O)(=O)c2ccc(Br)cc2)o1	86.5	104% (inactive)	86.5% (inactive)	86.2% (inactive)	91% (inactive)	7.95% (inactive)	83.1	91	0.8% (inactive)	2.5% (inactive)	-6.86% (inactive)	-14.6% (inactive)	-3.11% (inactive)	78% (inactive)	82.6% (inactive)	-0.1% (inactive)	4.63% (inactive)
CCN(CC)c1ccc(NC(=O)CN2C(=O)CC(C)(C)S(=O)(=O)c3ccccc32)c(C)c1	102	111% (inactive)	102% (inactive)	102% (inactive)	84.8% (inactive)	-7.56% (inactive)	92.4	84.8	-4.8% (inactive)	0.83% (inactive)	-6.69% (inactive)	-16.1% (inactive)	-4.31% (inactive)	63.6% (inactive)	78.1% (inactive)	1.72% (inactive)	3.26% (inactive)
N#Cc1ccc(-c2csc(NC(=O)C3CC3)n2)cc1	95.5	91% (inactive)	95.5% (inactive)	109% (inactive)	91.9% (inactive)	6.75% (inactive)	85.1	91.9	-2.93% (inactive)	0.16% (inactive)	-18.1% (inactive)	-2.02% (inactive)	3.47% (inactive)	103% (inactive)	88.9% (inactive)	2.53% (inactive)	4.29% (inactive)
O=C1c2ccccc2C(Nc2ccc3c(c2)OCO3)N1Cc1ccc2c(c1)OCO2 (stereo not given)	86	81.5% (inactive)	86% (inactive)	50% (inactive)	83.4% (inactive)	-3.75% (inactive)	87.1	83.4	-0.27% (inactive)	1.83% (inactive)	-0.885% (inactive)	-1.48% (inactive)	-0.78% (inactive)	76.8% (inactive)	70.1% (inactive)	1.67% (inactive)	4.17% (inactive)
CCOc1ccc2[nH]c(C)cc(=O)c2c1	100	100% (inactive)	100% (inactive)	94.8% (inactive)	108% (inactive)	18.7% (inactive)	89.6	108	0% (inactive)	-9.02% (inactive)	-12.8% (inactive)	3.82% (inactive)	-2.11% (inactive)	96.7% (inactive)	88.4% (inactive)	2.86% (inactive)	3.45% (inactive)
Cc1ccc(-c2cc(C(F)(F)F)n3nc(C(=O)N4CCCC4)cc3n2)cc1	101	84.5% (inactive)	101% (inactive)	108% (inactive)	111% (inactive)	11.3% (inactive)	100	111	-0.68% (inactive)	3.65% (inactive)	-13.3% (inactive)	1.45% (inactive)	-2.2% (inactive)	96.9% (inactive)	89% (inactive)	1.95% (inactive)	4.14% (inactive)
O=C(COc1ccc(=O)n(-c2ccccc2)n1)Nc1ccccc1	96	95.5% (inactive)	96% (inactive)	102% (inactive)	98.8% (inactive)	6.32% (inactive)	92.4	98.8	-4.4% (inactive)	0.82% (inactive)	-1.58% (inactive)	9.99% (inactive)	-1.83% (inactive)	109% (inactive)	98.6% (inactive)	2.81% (inactive)	1.04% (inactive)
Nc1nc2n(n1)C(c1c(F)cccc1Cl)CC(c1ccc(F)cc1)N2 (stereo not given)	102	91.5% (inactive)	102% (inactive)	103% (inactive)	86.2% (inactive)	-3.43% (inactive)	89.6	86.2	-5.2% (inactive)	0.33% (inactive)	-4.67% (inactive)	0.29% (inactive)	-2.4% (inactive)	89.7% (inactive)	86.9% (inactive)	0.17% (inactive)	3.18% (inactive)
Cn1cccc1Cc1nnc(SCC(=O)NCC2CCCO2)n1-c1ccc(F)cc1 (stereo not given)	97.5	90% (inactive)	97.5% (inactive)	106% (inactive)	91% (inactive)	0.18% (inactive)	90.9	91	-4.93% (inactive)	-2.33% (inactive)	-11.2% (inactive)	-5.59% (inactive)	-1.1% (inactive)	108% (inactive)	94.7% (inactive)	0.02% (inactive)	6.15% (inactive)
